High-throughput results from PubChem BioAssay.
Sfp inh – qHTS Assay for Inhibitors of Bacillus subtilis Sfp phosphopantetheinyl transferase (PPTase); 4'-phosphopantetheinyl transferase ffp (Bacillus subtilis), Q9F4F7; Potency, µM, without a hit: largest response in the series, negative = inhibition, hits mostly inhibitors; actives 3.5% (n = 310,000); Biochemical Sfp PPTase activity, qHTS; AID 1490, 2009;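 also: the enzyme is Sfp with the accession as filed and its product quenches rhodamine fluorescence; 0% = enzyme reaction without inhibitor and -100% = no enzyme wells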
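With Hepes-Na pH 7.6 buffer containing 10 mM MgCl2, Sfp (15 nM) modified BHQ-2-YbbR (12.5 uM) using rhodamine-CoA (5 uM). Two reads 30 minutes apart at 525/598 nm yielded each well's rate.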
G9a inh – qHTS Assay for Inhibitors of Histone Lysine Methyltransferase G9a. Histone-lysine N-methyltransferase EHMT2 (Homo sapiens), Q96KQ7. actives 8.8% (n = 350,000). Potency, µM (highest dose often 102 µM), for inactives: at the highest dose activity, negative = inhibition, usual class: inhibitors. G9a H3K9 monomethylation, AlphaScreen, 2 h. AID 504332, 2011; also: % is scaled to controls: 0 for no effect and ±100 for the full control effect; nearly all actives have a fitted effect of over 75% in size
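G9a (20 nM) preincubated 15 min RT with compounds, then 500 nM biotinylated H3K9 peptide and 20 uM SAM added; 2 h RT reaction. Monomethyl-H3K9 product detected by AlphaScreen with anti-H3K9me1 antibody, streptavidin donor and anti-rabbit IgG acceptor beads.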
HP1b binding inh – HTS for Inhibitors of HP1-beta Chromodomain Interactions with Methylated Histone Tails | Chromobox protein homolog 1 (Homo sapiens), P83916 | AlphaScreen HP1-beta / biotin-H3K9me3 peptide binding | Potency, µM (highest dose often 114 µM), inactives show top-dose activity change, negative = inhibition, hits mostly inhibitors | actives 0.56% (n = 390,000); also: nearly all actives have a fitted effect of over 70% in size
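HP1-beta protein (50 nM final) preincubated 30 min at room temperature with biotinylated H3(1-18)K9me3 peptide (50 nM) in PBS pH 7.4, 0.01% Tween-20, then compound added for 30 min. AlphaScreen streptavidin donor/nickel chelate acceptor beads (10 ug/mL final), 30 min dark, luminescence read.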
JMJD2A Tudor inh – qHTS Assay for Inhibitors of JMJD2A-Tudor Domain; AlphaScreen JMJD2A-Tudor / H3K4me3 peptide binding; Potency, µM (series often up to 114 µM), for the others: at the highest dose activity change, negative = inhibition, most hits filed as inhibitors; actives 4.4% (n = 390,000); also: % is scaled to controls: 0 for no effect and ±100 for the full control effect; nearly all actives have a fitted effect of over 50% in size
PLK1 PBD block – qHTS for Inhibitors of PLK1-PDB (polo-like kinase 1 - polo-box domain): Primary Screen. Serine/threonine-protein kinase PLK1 (Homo sapiens), P53350. Plk1 PBD binding of FITC phosphopeptide, fluorescence polarization. Potency, µM, for inactives: max response, negative = inhibition, most hits filed as inhibitors. actives 2.8% (n = 360,000). AID 720504, 2013; also: series mostly up to about 57 µM; % is scaled to controls: 0 for no effect and ±100 for the full control effect; nearly all actives have a fitted effect of over 65% in size
BAZ2B block – qHTS Assay for Inhibitors of BAZ2B; AlphaScreen BAZ2B-H3K14Ac peptide displacement; Bromodomain adjacent to zinc finger domain protein 2B (Homo sapiens), Q9UIF8; Potency, µM (doses to about 114 µM), without a hit: at the top dose activity change, negative = inhibition, actives largely listed as inhibitors; actives 4.4% (n = 360,000); AID 504333, 2011; also: % is scaled to controls: 0 for no effect and ±100 for the full control effect; nearly all actives have a fitted effect of over 60% in size
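In this displacement format the biotinylated H3(5-23) peptide acetylated at Lys14 serves as ligand at 50 nM, with BAZ2B at 50 nM in PBS pH 7.4 containing 0.01% Tween-20. Donor and acceptor beads are 10 ug/mL final.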
* hit, by the source's call; ? = inconclusive; . = no result shown; [ ] = dose if it differs, or a comment. The list is not random: actives were taken first. Their share in the collection is about 12%. Calls follow the shape of the dose curve; as a rule, active = well fitted curve in the direction sought with a large enough effect; inconclusive = small, poorly fitted or top-dose-only effect, or another doubt; inactive = no such curve, though single readings can be large; an effect the other way counts as inactive or inconclusive. Potency is read from the fitted curve at half-maximal effect.

SMILES | Sfp inh | G9a inh | HP1b binding inh | JMJD2A Tudor inh | PLK1 PBD block | BAZ2B block
Cc1ccn(Cc2n[nH]c(=S)n2Cc2ccccc2)n1 | 11% | 3.2µM* | 20% | 8.9µM* | -9% | 0%
CC[C@@H]1C=C(C(=O)O)[C@H](c2ccc(Cl)cc2)N1S(=O)(=O)c1ccc(C)cc1 | . | . | 41% | 1% | -1% | .
Cc1ccc(C(=O)N/C(=C\c2ccco2)C(=O)NCCCn2ccnc2)cc1 | 2% | -8%[59 µM] | 20% | 22µM* | -9% | 7.9µM*
Cc1cc(=O)[nH]c(SCC(=O)Nc2c(C)n(C)n(-c3ccccc3)c2=O)c1C#N | . | -8%[12.7 µM] | 10% | -13% | -7% | 12%
C=CCO/N=C/C1C(=O)CC(C)(C)CC1=O | ? | 35µM* | 1% | 10µM* | -9% | ?
COc1cccc(COCC(O)Cn2cnc3cc(C)c(C)cc32)c1 (stereo unspecified) | -14% | 6.3µM* | ? | 3.5µM* | 1% | ?
O=C(NCc1n[nH]c(=S)n1Cc1ccccc1)c1ccc(Cl)cc1Cl | 4% | ? | 33% | -30% | 2% | -14%
CCOc1cc(C(=O)N/N=C/C2CC=CCC2)cc(OCC)c1OCC (stereo unspecified) | ? | 16% | 45% | -11% | 7% | 9%
COc1ccc(/C=N/Nc2cc(C)nc3ccccc23)cc1 | 28µM* | . | 12% | -27% | -4% | ?
CC1=CC(C)(C)NC(=S)N1CCO | . | . | 30%[57 µM] | 7% | -5% | .
CC(C)=C1C2C=CC1C1C(=O)N(c3ccc4c(c3)OCO4)C(=O)C21 (stereo unspecified) | ? | 10µM* | 55% | -14% | -3% | -5%
Clc1ccc(C=NN2CCCCCC2)cc1 | . | . | -33% | 35µM* | -4% | .
Cc1ccc(NC(=O)Cn2c(=O)n(CCCCC(=O)NCc3ccc4c(c3)OCO4)c(=O)c3ccccc32)cc1 | . | -11%[59 µM] | 36% | -7% | . | -14%
CCOc1ccccc1NC(=S)N1CCC(NC(=O)C(C)(C)C)CC1 | 19% | 44% | 41% | -4% | -10% | -22%
COc1ccc(Cn2nnnc2CN(Cc2cc3ccc(C)cc3[nH]c2=O)C2CCCC2)cc1 | 7% | 35µM* | 10% | -26% | 0% | 3%
O=c1ccn(C2OC(COP(=O)(O)OP(=O)(O)OP(=O)(O)O)C(O)C2O)c(=O)[nH]1 (stereo unspecified) | -2% | . | . | . | . | .
COc1cc(CNCc2ccc(C)cc2)cc(OC)c1OC | -22% | 28µM* | ? | 20µM* | -10% | 71µM*
CC(C)(C)c1ccc(Oc2nc3ccccn3c(=O)c2/C=C(\C#N)c2nc3ccccc3[nH]2)cc1 | . | 6%[59 µM] | 54% | 0% | . | 2%
CC(C)CNC(=O)CCCc1c[nH]c2ccccc12 | -3% | 4% | 29% | -12%[57.1 µM] | -4% | -6%[57.1 µM]
CC(C)C[C@H](NC(=O)CNC(=O)[C@H](C)NC(=O)[C@H](CC(C)C)NC(=O)[C@H](CCCNC(=N)N)NC(=O)[C@H](Cc1cnc[nH]1)NC(=O)[C@@H](NC(=O)[C@@H](N)C(C)C)[C@@H](C)O)C(=O)N[C@@H](CC(C)C)C(=O)N[C@@H](CO)C(=O)N[C@@H](CCCNC(=N)N)C(=O)N[C@@H](CO)C(=O)NCC(=O)NCC(=O)N[C@H](C(=O)N[C@H](C(=O)N[C@@H](CCCCN)C(=O)N[C@@H](CC(N)=O)C(=O)N[C@@H](CC(N)=O)C(=O)N[C@@H](Cc1ccccc1)C(=O)N[C@H](C(=O)N1CCC[C@H]1C(=O)N[C@H](C(=O)N[C@@H](CC(N)=O)C(=O)N[C@H](C(=O)NCC(=O)N[C@@H](CO)C(=O)N[C@@H](CCCCN)C(=O)N[C@@H](C)C(=O)N[C@@H](Cc1ccccc1)C(N)=O)C(C)C)[C@@H](C)O)C(C)C)C(C)C)C(C)C | 7% | . | . | . | . | .
CC(C)N(c1ccccc1)c1ccc(NC(=S)NCCN(C)C)cc1 | -15% | 45µM* | -9% | -35% | -6% | -23%
CCN(CC)C(=O)c1sc2nc(-c3ccc(OC)cc3)cn2c1C | -3% | ? | -4% | -19% | 4% | -39%
CCOc1ccccc1CN1CCCC(C(=O)c2ccc(OC)c(OC)c2)C1 (stereo unspecified) | 11% | 1%[59 µM] | 29% | -18% | -12% | -34%
CCCCN(C)Cc1cc(=O)oc2cc3c(cc12)CCCC3 | -6% | 112% | 86% | 40% | -4% | 35%
Cc1cc2c(cc1NS(=O)(=O)c1ccc(NC(=O)CC(C)C)cc1)n(C)c(=O)c(=O)n2C | . | 24%[59 µM] | 9% | -16% | . | -4%
SMILES | Sfp inh | G9a inh | HP1b binding inh | JMJD2A Tudor inh | PLK1 PBD block | BAZ2B block
O=C(COC(=O)c1cc(=O)[nH]c2ccccc12)Nc1nc(-c2ccc(F)cc2)cs1 | . | . | 55% | -18%[11.4 µM] | -21% | .
CCN(CC)c1ccc(NC(=O)c2c(C)nn(-c3ccc(F)cc3)c2-n2cccc2)c(C)c1 | . | 3.2µM* | -21% | 32µM* | . | 35µM*
Cc1cc(Br)ccc1NC(=O)c1coc(=O)c2ccccc12 | . | -21%[59 µM] | 22% | 7% | . | -10%
Cc1ccc(CN(C(=O)COc2ccc(Br)cc2)C2CCS(=O)(=O)C2)o1 (stereo unspecified) | 0% | -8% | -8% | 25µM* | 12µM* | ?
O=C(Cc1ccccn1)Nc1ccccc1 | 14% | 40µM* | 52% | -27% | -4% | ?
Cc1cc2oc3c(c(=O)c2cc1C)C(c1ccc(F)cc1)N(CCCN1CCOCC1)C3=O (stereo unspecified) | -8% | ? | 25% | -16% | -15% | 4%
COC(=O)CCC/C=C1/SCC(NC(=O)c2ccccc2)C1=O (stereo unspecified) | ? | 45µM* | -18% | -35% | ? | ?
CCN(CC)CCNC(=O)c1ccc(NC(=O)c2cccc(S(=O)(=O)N3CCc4ccccc43)c2)cc1 | . | 32µM* | ? | ? | -4% | -13%
CCn1c(C)c(C)c2cc(C(=O)NCCc3ccc(C)cc3)ccc21 | . | ? | 11% | ? | . | -30%
COc1cc(/C=N/NC(=O)c2ccc(F)cc2)ccc1OC(=O)c1ccco1 | -5% | -4%[59 µM] | 12% | -18% | -11% | 0%
O=C(O)c1cc(-c2ccco2)[nH]n1 | 22µM* | ? | 25% | 79µM* | -6% | 4%
CCOCCCn1c(SCC(=O)Nc2ccc(C)cc2)nc2ccccc2c1=O | . | 10%[59 µM] | 1% | -10% | . | 7%
CCOC(=O)c1c(NC(=O)c2noc3c2CCCC3)sc(C)c1C | 32µM* | 28µM* | . | . | . | -3%
CCCOc1ccc(N2C(=O)CC(NCC(=O)OCC)C2=O)cc1 (stereo unspecified) | . | . | 27% | -10% | -20% | .
c1ccc(CCNCC2COc3ccccc3O2)cc1 (stereo unspecified) | 11% | 10% | 21% | -14% | 1% | 3%
O=C(CSc1ncccn1)Nc1ccc2c(c1)OCO2 | . | . | 5%[57 µM] | -18% | 1% | .
O=C(CCCc1c[nH]c2ccccc12)NCCc1c[nH]c2ccccc12 | 18% | 45µM* | ? | ? | -14% | ?
C/C=C\C=C/C(=O)Nc1cccc(C2=NOC3(C2)C[C@@H](C(N)=O)N(C(=O)c2ccc(Cl)cc2)C3)c1 (stereo partly specified) | 7.1µM* | ? | 11% | -32% | -18% | ?
CCOC(=O)c1c(NC(=O)CSc2nnc(-c3ccncc3)n2Cc2ccco2)sc(C(C)=O)c1C | . | . | 11% | -14% | -8% | .
CC(=O)Nc1ccc(C(=O)NNS(=O)(=O)c2ccc(C)cc2)cc1 | -7% | 20µM* | 33% | 9% | 2% | 50µM*
COc1cc2c(cc1OC)CN(Cc1cccs1)CC2 | -23% | ? | ? | 3.2µM* | -8% | -39%
